# Screening data: PubChem, National Center for Advancing Translational Sciences (NCATS)
# Sampled rows, rich in hits. Any-hit rate of the full collection: about 1.8%.
# PTHR1 agonist: PTHR1 (human) receptor agonism | Q03431 | HEK293 GP2 PTHR1 cells, GloSensor cAMP luminescence, 1 h | Potency, µM (doses to about 115 µM), for inactives: at the top dose activation, usual class: activators | actives 0.075% (n = 410,000) | AID 743266; further: nearly all actives have a fitted effect of over 55% in size
#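 HEK-293-derived GP2 cells expressing PTHR1 and a GloSensor cAMP reporter, 3,000/well, plated overnight, given luciferin plus IBMX (each 0.5 mM as added) for 1 h at 37 °C, then compound for 1 h at 37 °C. Luminescence was read after 15 min at room temperature.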
# KAT2A inh: GCN5L2 (KAT2A) acetyltransferase inhibition | Q92830 | GCN5L2 HAT assay, ThioGlo1 CoA-SH fluorescence | Potency, µM (highest dose often 58.9 µM), for the others: at the highest dose activity change, negative = inhibition, hits mostly inhibitors | actives 0.21% (n = 390,000); further: on the % scale 0 is the no-effect control and ±100 the full control effect
#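 Fluorescence readout, Ex340nm/Em540nm: ThioGlo1 (50uM final) reacts with free CoA thiol released as 20nM GCN5L2 acetylates H3(1-25) peptide (75uM) using acetyl-CoA (70uM). Compound and enzyme sat 15 min beforehand; 20 min room-temperature reaction.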
# GLP1R inv ag: acts as inverse agonist at human GLP-1 receptor | P43220 | HEK293 GLP-1R CRE-luciferase, luminescence, 24 h; GLP-1R form is constitutively active | Potency, µM (doses to about 38.3 µM), without a hit: at the highest dose activity change, negative = inhibition, actives largely listed as inhibitors | actives 1.6% (n = 410,000); further: on the % scale 0 is the no-effect control and ±100 the full control effect; nearly all actives have a fitted effect of over 55% in size
#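 HEK293 cells stably co-expressing constitutively active GLP-1R and a cAMP-responsive luciferase reporter were seeded in DMEM with 10% Nu serum, given compounds after 12 h, and incubated 24 h at 37 deg C. Luminescence was then read.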
# GLP-1R agonist: GLP-1 receptor (human) agonism; AID 624172; Potency, µM (highest dose often 45.6 µM), for inactives: top-dose activation, most hits filed as activators; HEK293 GLP-1R CRE-luciferase, luminescence, 4-6 h; cells express a hypersensitive GLP-1R form; actives 0.007% (n = 380,000); further: % of control where 0% means no effect
# HEK293 tox: cytotoxicity in counter-screen for GLP-1R inverse agonists. AID 624418. actives 0.13% (n = 410,000). Potency, µM (top dose mostly 38.3 µM), for inactives: at the highest dose activity change, negative = inhibition, actives largely listed as inhibitors. HEK293 cAMP-luciferase reporter cells, luminescence, 24 h;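 further: loss of luciferase light is scored as toxicity; on the % scale 0 is the no-effect control and ±100 the full control effect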
#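 1536-well qHTS counterscreen of the MLSMR; 200 cells/uL, 12 h pre-incubation, 23 nL cpd, 24 h at 37 deg C 5% CO2, luciferase detection reagent, 12 min RT, luminescence. Inhibition = undesired.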
# RGS4 inhibitor: blocks human RGS4-accelerated GTP hydrolysis. P49798. Transcreener GDP fluorescence polarization, RGS4-accelerated GTP hydrolysis. Potency, µM (top dose mostly 114 µM), for the others: top-dose activity change, negative = inhibition, hits mostly inhibitors. actives 0.039% (n = 390,000). AID 504845; further: on the % scale 0 is the no-effect control and ±100 the full control effect; nearly all actives have a fitted effect of over 75% in size
#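 MLSMR compounds (23 nl, pin-transferred) preincubated 10 min at room temperature with a 500nM (2x) first reagent, then RGS4 at 900nM (2x) plus Transcreener GDP mix added; fluorescence polarization (620/688 nm) read before and after 90 min at 30 °C.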
# * = called active by the depositor; i = inactive; ? = inconclusive; · = no result shown; ! = not confirmed by another sample; [ ] = remark or other dose. The call rests on the fitted dose curve; in most records, active means well fitted curve in the direction sought with a large enough effect; inconclusive means small, poorly fitted or top-dose-only effect, or another doubt; inactive means no such curve, though single readings can be large; an effect the other way counts as inactive or inconclusive. Potency means the concentration at half of the fitted maximal effect.
SMILES,PTHR1 agonist,KAT2A inh,GLP1R inv ag,GLP-1R agonist,HEK293 tox,RGS4 inhibitor
CCOC(=O)c1c(NS(=O)(=O)c2ccccc2)n(CCCOC)c2nc3ccccc3nc12,-48.3%,22.4µM*,1.0%,-4.2%,470.5%,-3.5%
CC(=O)NC(CCc1ccc(Cl)c(Cl)c1)c1cccc(O)c(=O)c1 (stereo not given),-32.0%,·,?,-2.6%,?,·
O=C1CC(NC(=O)C(F)(F)F)=NN1c1ccccc1,-22.2%,0.9%,2.51µM*,-9.2%,?,-19.3%
C=C1C(=O)OC2CC1C(O)CC(C)=CCCC(C)=CC(O)CC2C (stereo not given),-25.5%,·,2.24µM*,-11.5%,?,-8.9%
S=C(SSC(=S)N1CCCCC1)N1CCCCC1,·,·,·,-7.0%,·,·
Cc1ccc(-c2cn3c(=S)[nH]nc3s2)cc1,-17.6%,14.1µM*,15.7%,7.5%,-2.0%,?
NC(=O)CF,·,-4.1%,·,·,·,·
CN1CCC[C@H]1c1cccnc1,-21.3%,-23.5%,10.2%,-15.6%,0.4%,?
O=C(Nc1ccc(Cl)c(C(F)(F)F)c1)NC1CC2CCCC(C1)N2Cc1ccccc1 (stereo not given),-14.6%,-6.6%,2.51µM*,-5.9%,?,-4.1%
CN(CCc1ccc(Cl)c(Cl)c1)[C@H]1CCCC[C@H]1N1CCCC1,·,?,·,·,·,478.0%[56.9 µM]
O=c1oc2ccccc2c(O)c1C(c1ccc([N+](=O)[O-])cc1)c1c(O)c2ccccc2oc1=O,i,22.4µM*,?,-4.9%,?,-30.9%
Cc1nc2c(=O)n(C)c(=O)nc-2n(C)n1,-31.4%,-5.5%,345.8%,-27.0%,2µM*,?
CCCOCCN(C(=O)CCl)c1c(CC)cccc1CC,·,2.7%,·,·,·,·
CC1OC(O[C@H]2C[C@@H](O)[C@]3(CO)[C@@H]4C(CC[C@]3(O)C2)[C@@]2(O)CC[C@H](C3=CC(=O)OC3)[C@@]2(C)C[C@H]4O)C(O)C(O)C1O (stereo not given in full),·,-18.4%,·,-7.9%,·,i
CN1C2CCC1CC(OC(=O)c1cc(Cl)cc(Cl)c1)C2 (stereo not given),-8.7%[57.5 µM],-4.4%,?,-3.3%,-9.4%,29.9µM*!
Oc1c(Br)cc(Br)cc1Br,-19.9%,1.7%,-14.9%,3.9%,-2.0%,-21.4%
CCOc1ccc(S(=O)(=O)Nc2cccc(C(=O)N3CCN(c4ccccn4)CC3)c2)cc1,-31.9%,·,-18.8%,-5.8%,4.3%,·
CC(N)(COP(=O)(O)Oc1ccccc1)C(=O)O (stereo not given),·,-4.6%,·,·,·,i
Cc1ccc(C)c(S(=O)(=O)c2nnn3c2nc(N2CCN(C)CC2)c2sccc23)c1,6.5%,-13.9%,35.3%,·,-5.0%,-40.4%
O=c1c2ccccc2nc(-c2ccccc2)n1-c1ccccc1,i,-2.1%,5.01µM*,13.7%,2.1%,27.4%
C[C@H](NC(=O)[C@@H](N)Cc1ccc(O)cc1)C(=O)NCC(=O)N(C)[C@@H](Cc1ccccc1)C(=O)NCCO,·,-18.0%,·,·,·,?
O=C(NC1CCCCC1)c1cn(CCN2CCOCC2)c2cc(Cl)ccc2c1=O,·,0.0%,·,·,·,·
COc1ccc(CCNC(=O)N2c3ccccc3Sc3ccccc32)cc1,-31.7%[57.5 µM],·,7.94µM*,7.1%,-18.0%,-26.8%
